Results on 70 compounds are retold here after PubChem BioAssay AID2546 (National Center for Advancing Translational Sciences (NCATS), 2010).

Where “and” joins values, the source holds several entries; their conditions need not be identical. Identical values can stand only once. The whole screen tested about 310,000 compounds, of which about 11,000 (3.5%) were called active. Entries that show only a call come without a potency. Not shown: some 8% with an inconclusive outcome. The call rests on the fitted dose curve; in most records, active means well fitted inhibition curve with a large enough effect; inconclusive means small, poorly fitted or top-dose-only effect, or effect the other way; inactive means flat fitted curve, though single readings scatter. This excerpt belongs to a sample that is enriched for actives.
Potency means the concentration at half of the fitted maximal effect.

The test in a line: VP16 counterscreen qHTS for inhibitors of ROR gamma transcriptional activity.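 Further: Gal4-VP16 expression switched on by copper sulfate through the metallothionein promoter; nearly all actives have a fitted effect of over 50% in size.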 Conditions: Drosophila S2 Gal4-VP16 UAS-luciferase, luminescence, 20 h; series mostly up to 53.6 µM.
For the compound `Cc1nc2ccc(C(=O)N/N=C/c3ccc(O)cc3)cc2[nH]1`, the Potency result is “inactive”.
As for `NS(=O)(=O)c1ccc(N=Nc2c(O)[nH]c3ccc(Br)cc23)cc1`, the Potency result was “inactive”.
Under `CCN(C(=O)COc1ccc(C(=O)c2ccccc2)cc1)c1ccccc1` stands “inactive”; under `S=c1[nH]nc(COc2ccccc2)n1-c1ccccc1`, 10 µM (active).
Take `CCC(=O)Nc1ccc2nn(-c3ccc(F)cc3)nc2c1`: the Potency result is “inactive”.
`CCOC(=O)C1(O)CC(C)=NN1C(=O)c1cccc(Br)c1` (stereo not given): the Potency entry was “inactive”.
Under `CCOC(=O)C1CCCN(CCSc2ccc(C)cc2)C1` (stereo not given) stands “inactive”; under `COc1cccc2cc(C(=O)NCc3ccc(C)cc3)c(=N)oc12`, “inactive”.
As for `CCN(CC)CCn1c(/N=C/c2cc(Br)ccc2O)nc2ccccc21`, the Potency was 6.31 µM (active).
As to `O=C(c1ccccc1)N1N=C(c2ccccc2O)CC1c1ccc(Br)cc1` (stereo not given), the Potency result is “inactive”.
For the compound `Cc1noc(C)c1-c1ccc2ncnc(NCc3ccc4[nH]ccc4c3)c2c1`, the Potency entry is “inactive”.
As to `CC(C)CNS(=O)(=O)c1ccc(CCC(=O)NCc2ccc(Cl)cc2)cc1`, the Potency result was “inactive”.
For the compound `COc1ccc(CNS(=O)(=O)c2cc(-c3cc(C)no3)ccc2C(C)C)cc1`, the Potency result is “inactive”.
Consider `CCCn1nnnc1NC(=O)COc1ccc(Cl)cc1C`, for which the Potency was 2 µM (active).
The figure for `COc1cccc(-c2nnc(NC(=O)c3ccc(S(=O)(=O)N(CC(C)C)CC(C)C)cc3)o2)c1` is 0.355 µM (active); for `O=C1C[C@@H](c2ccc3ccccc3c2)N1S(=O)(=O)c1ccccc1[N+](=O)[O-]` it is “inactive”.
`COc1cccc(N(CC(=O)NC2CCCCCC2)S(=O)(=O)c2ccccc2)c1`: the Potency result was “inactive”.
On to `Cc1[nH]c2ccc(C(=O)N3CCN(C)CC3)cc2c1C`, for which the Potency entry was “inactive”.
Under `O=S(=O)(c1ccccc1)c1nc(-c2ccccc2)oc1NCCCN1CCOCC1` stands “inactive”.
`O=c1[nH]c(/C=C\c2cccc(C(F)(F)F)c2)nc(O)c1[N+](=O)[O-]`: the Potency entry is “inactive”.
As for `CSCCC(NS(=O)(=O)c1ccc(C)cc1)C(=O)NCCc1c[nH]c2ccccc12` (stereo not given), the Potency entry was “inactive”.
Regarding `COc1ccc(C(=O)COC(=O)Cn2cnc3c2c(=O)n(C)c(=O)n3C)c(OC)c1`, the Potency result was “inactive”.
Regarding `C/C(=N\NC(=O)Cc1ccc(F)cc1)c1ccc(F)cc1`, the Potency entry is “inactive”.
Under `COc1cccc(CNS(=O)(=O)c2ccc3c(c2)N(C(C)=O)CCS3)c1` stands “inactive”; under `Cc1ccc(-c2csc(NNC(=O)c3ccccc3)n2)cc1`, 7.08 µM (active).
For `CNC(=O)C(NC(=O)c1ccccc1)=C(C)C`, the Potency result was “inactive”.
For the compound `Cc1ccc(/C=N/NC(=O)Cn2nc(C)c(Br)c2C)o1`, the Potency entry is “inactive”.
Under `COc1ccccc1Oc1ccc(S(=O)(=O)Nc2cccnc2)cc1` stands 17.8 µM (active); under `C/C(=N\NC(=O)c1ccccc1C)c1ccc(N2CCOCC2)cc1`, “inactive”.
Turning to `COc1ccc(C2CC(=O)Nc3cc(C)c(C)cc32)c(OC)c1OC` (stereo not given), the Potency entry is “inactive”.
`O=C(NCc1ccc(Cl)cc1)NCc1ccc(Cl)cc1`: the Potency entry was “inactive”.
With `Cc1cccc(NC(=S)NCCN(C2CCCCC2)C2CCCC2)c1`, the Potency result was “inactive”.
On to `C/C(=N\NC(=O)c1nc(C)cc(C)n1)c1ccccc1`, for which the Potency result was “inactive”.
The figure for `COc1cc(NS(=O)(=O)c2ccc3ccccc3c2)c2ncccc2c1` is 708 nM (active) and 562 nM (active); for `CSc1nnc(C2CCCN(CC(=O)Nc3ccccc3N3CCOCC3)C2)n1C(C)C` (stereo not given) it is “inactive”.
In the case of `Cc1nn(-c2ccccc2)c2c1c(C)c(CCC(=O)NCC1CCCO1)c(=O)n2C` (stereo not given), the Potency entry was “inactive”.
As for `Cc1nc2ccc(C(=O)N(C)CC3CCCN(CCc4ccc(Cl)cc4)C3)cc2[nH]1` (stereo not given), the Potency result was “inactive”.
Regarding `Cc1cn([C@H]2CC(F)[C@@H](CO)O2)c(=O)[nH]c1=O` (stereo not given in full), the Potency result is “inactive”.
For `COc1ccc(N(CC(=O)NCc2ccc(F)cc2)C(=O)CCC(=O)Nc2nccs2)cc1`, the Potency entry was “inactive”.
The entry for `CCOC(=O)C1(CCOc2ccccc2)CCN(Cc2cc(OC)c(O)cc2Cl)CC1` is “inactive”; for `COc1cc(S(=O)(=O)N2CCN=C2c2ccccc2)ccc1Cl` it is “inactive”.
Turning to `N#Cc1cccc(CN2CCC(=O)N([C@H](CO)c3ccccc3)CC2)c1`, the Potency entry was “inactive”.
Under `CNc1nc(-c2ccccc2OC)nc2ccccc12` stands “inactive”; under `CCc1ccc(-c2nn(-c3ccccc3)cc2CSC(=N)N)cc1`, 20 µM (active).
Consider `CCN1C(=NCC(C)C)N[C@@H](CCc2ccccc2)[C@H](C(=O)NCC(C)C)[C@H]1C`, for which the Potency entry was “inactive”.
Consider `COC(=O)c1cc(S(=O)(=O)NCC2CCN(Cc3ccc(Cl)cc3)CC2)cn1C`, for which the Potency result was “inactive”.
Under `O=C(Nc1nnc(C2=COCCO2)o1)c1ccc([N+](=O)[O-])s1` stands 3.16 µM (active).
On to `CCN1CCN(c2cc3nc(C)n(Cc4ccccc4)c(=O)c3cc2NC(=O)c2ccccc2F)CC1`, for which the Potency was 11.2 µM (active).
For `COc1ccc2[nH]c(C(=O)N/N=C/c3cc(OC)c(OC)c(OC)c3)cc2c1`, the Potency result was “inactive”.
Regarding `CC1(C)NC(=O)N(CC(=O)Nc2cc(C(F)(F)F)cc(C(F)(F)F)c2)C1=O`, the Potency entry is “inactive”.
Take `O=C1CCN(C(=S)NCCc2ccccc2)CC1`: the Potency entry was “inactive”.
Consider `COc1ccccc1-c1nc(SC)n[nH]1`, for which the Potency result is “inactive”.
As to `Cc1ccc(C(=O)NCCNC(=O)c2ccccc2)cc1`, the Potency result is “inactive”.
`Cc1ccc(/C=N/NC(=S)Nc2cccc(S(=O)(=O)N(C)C)c2)o1`: the Potency was 15.8 µM (active).
For `O=S(=O)(c1cccc(-c2nnc3n2CCCCC3)c1)N1CCOCC1`, the Potency result is “inactive”.
As to `COc1ccc(-c2cc(C(F)(F)F)nc(SCC(=O)Nc3ccc4c(c3)OCO4)n2)cc1OC`, the Potency result is “inactive”.
On to `NS(=O)(=O)c1ccccc1NC(=O)c1c(O)c2ccccc2[nH]c1=O`, for which the Potency result is “inactive”.
As for `CC1CN(S(=O)(=O)c2ccc(C(=O)Nc3sccc3C(N)=O)cc2)CC(C)O1` (stereo not given), the Potency result is “inactive”.
For `C=CCN1CCN(C(=O)CCCc2ccccc2)CC1`, the Potency was 7.94 µM (active).
Consider `O=C(CC(O)(C(F)(F)F)C(F)(F)F)Nc1ccc(Cl)c(Cl)c1`, for which the Potency is 5.01 µM (active).
As for `COc1cc(C(=O)NC2CCN(Cc3ccccc3)CC2)cc(Cl)c1OC(C)C`, the Potency result was “inactive”.
The figure for `C/C(=N\NC(=O)Cc1ccc(Cl)cc1)c1ccccn1` is 2.51 µM (active); for `CC(=O)c1nn(-c2cccc(C(F)(F)F)c2)c(=O)[nH]c1=O` it is “inactive”.
For `Cc1ccc(N2CCN(C(=O)c3cccs3)CC2)c(C)c1`, the Potency result is “inactive”.
Under `CCN1CCN(c2ccc(NC(=O)c3cnccn3)cc2)CC1` stands “inactive”; under `CCN(Cc1ccncc1)C(=O)c1cccc(S(=O)(=O)N2CCOCC2)c1`, “inactive”.
Regarding `Cc1ccccc1NC(=O)Nc1ccccc1N1CCCCC1`, the Potency entry is “inactive”.
As to `COc1cc2c(cc1OC)CN(CC(=O)Nc1ccc(F)cc1)CC2`, the Potency entry is “inactive”.
For the compound `Cc1nc(/N=C(\N)NC(=O)NC2CCCCC2)nc2ccccc12`, the Potency was 7.94 µM (active).
The entry for `Cc1ccc(OCCCC(=O)Nc2ccc(S(=O)(=O)Nc3cc(C)nc(C)n3)cc2)cc1` is “inactive”.
